Counter-ions that a name gives are not always drawn. ± gives the standard deviation of the averaged measurements.
Tested on: A549
Assay: relative viability (normalised to negative control = 1, bortezomib = 0) (fraction); higher = less cytotoxic
Details: inflammatory serum-free RHB-A with cytokines + LPS, 5 d + 24 h CellTiter-Blue
[1] = compound 30 nM, GSK126 pretreatment: 5 uM GSK126
[2] = compound 30 nM, GSK126 pretreatment: none (vehicle)
[3] = compound 300 nM, GSK126 pretreatment: 5 uM GSK126
[4] = compound 300 nM, GSK126 pretreatment: none (vehicle)

SMILES | relative viability [1] | relative viability [2] | relative viability [3] | relative viability [4]
O=C1NC(=O)/C(=C/c2ccc3c(c2)OC(F)(F)O3)S1 | 0.939 ± 0.15 | 0.969 ± 0.17 | 1.01 ± 0.14 | 0.968 ± 0.092
COc1cc2c(Oc3ccc(NC(=O)C4(C(=O)Nc5ccc(F)cc5)CC4)cc3F)ccnc2cc1OCCCN1CCOCC1 | 0.797 ± 0.081 | 0.789 ± 0.037 | 0.57 ± 0.1 | 0.573 ± 0.074
Nc1cccc2c1CN(C1CCC(=O)NC1=O)C2=O (centres undefined) [Lenalidomide] | 0.854 ± 0.11 | 0.789 ± 0.061 | 0.882 ± 0.059 | 0.82 ± 0.035
Nc1cc(C(F)(F)F)c(-c2cc(N3CCOCC3)nc(N3CCOCC3)n2)cn1 | 0.85 ± 0.082 | 0.771 ± 0.058 | 0.664 ± 0.064 | 0.751 ± 0.052
CNC(=O)c1ccc(C)c(-n2c(C)cc(OCc3ccc(F)cc3F)c(Br)c2=O)c1 | 1.15 ± 0.17 | 0.936 ± 0.17 | 1.29 ± 0.13 | 0.974 ± 0.085
COc1cccc2c1C(=O)c1c(O)c3c(c(O)c1C2=O)C[C@@](O)(C(C)=O)C[C@@H]3O[C@H]1C[C@H](N)[C@H](O)[C@H](C)O1 [Daunorubicin hydrochloride; Daunorubicin HCl] | 0.839 ± 0.095 | 0.765 ± 0.056 | 0.133 ± 0.019 | 0.143 ± 0.021
COc1ccc(-c2ccc3c(N4CCOCC4)nc(N4C[C@@H](C)O[C@@H](C)C4)nc3n2)cc1CO | 0.708 ± 0.013 | 0.745 ± 0.027 | 0.428 ± 0.052 | 0.515 ± 0.086
CC[C@]1(O)C[C@@H]2CN(CCc3c([nH]c4ccccc34)[C@@](C(=O)OC)(c3cc4c(cc3OC)N(C)[C@H]3[C@@](O)(C(=O)OC)[C@H](OC(C)=O)[C@]5(CC)C=CCN6CC[C@]43[C@@H]65)C2)C1 [Vinblastine sulfate salt; Vinblastine sulfate] | 0.447 ± 0.011 | 0.286 ± 0.039 | 0.277 ± 0.024 | 0.255 ± 0.022
Cc1ncc(-c2ccnc(Nc3ccc(S(C)(=O)=O)cc3)n2)n1C(C)C | 0.867 ± 0.072 | 0.854 ± 0.011 | 0.675 ± 0.062 | 0.69 ± 0.03
CN(N=O)C(=O)N[C@@H]1[C@@H](O)[C@H](O)[C@@H](CO)O[C@@H]1O [Streptozocin] | 0.985 ± 0.071 | 0.903 ± 0.13 | 1.01 ± 0.15 | 1.08 ± 0.088
NC(=O)c1ccc(N(C(N)=O)c2c(F)cccc2F)nc1-c1ccc(F)cc1F | 0.914 ± 0.11 | 0.873 ± 0.059 | 1.09 ± 0.055 | 0.995 ± 0.11
O=c1cc(N2CCOCC2)oc2c(-c3ccccc3)cccc12 | 0.773 ± 0.033 | 0.819 ± 0.048 | 0.748 ± 0.15 | 0.835 ± 0.068
Cc1cc(Nc2cc(N3CCN(C)CC3)nc(Sc3ccc(NC(=O)C4CC4)cc3)n2)n[nH]1 | 0.766 ± 0.087 | 0.717 ± 0.062 | 0.584 ± 0.067 | 0.459 ± 0.052
CC(C)C[C@H](NC(=O)[C@H](Cc1ccccc1)NC(=O)c1cnccn1)B(O)O [Bortezomib] | 0.00425 ± 0.0011 | 0.015 ± 0.0062 | 0.00234 ± 0.0024 | 0.00262 ± 0.0014
CC[C@]1(O)C[C@H]2CN(CCc3c([nH]c4ccccc34)[C@@](C(=O)OC)(c3cc4c(cc3OC)N(C=O)[C@H]3[C@@](O)(C(=O)OC)[C@H](OC(C)=O)[C@]5(CC)C=CCN6CC[C@]43[C@@H]65)C2)C1 [Vincristine sulfate] | 0.453 ± 0.072 | 0.289 ± 0.031 | 0.388 ± 0.035 | 0.303 ± 0.014
Cc1ccc(-c2cc(C(F)(F)F)nn2-c2ccc(S(N)(=O)=O)cc2)cc1 [Celecoxib] | 0.842 ± 0.065 | 0.787 ± 0.09 | 0.783 ± 0.13 | 0.908 ± 0.14
CC(=O)O[C@@]12CO[C@@H]1C[C@H](O)[C@@]1(C)C(=O)[C@H](O)C3=C(C)[C@@H](OC(=O)[C@H](O)[C@@H](NC(=O)OC(C)(C)C)c4ccccc4)C[C@@](O)([C@@H](OC(=O)c4ccccc4)[C@H]21)C3(C)C [Docetaxel] | 0.491 ± 0.058 | 0.349 ± 0.015 | 0.583 ± 0.053 | 0.429 ± 0.011
Clc1ccc(Nc2nnc(Cc3ccncc3)c3ccccc23)cc1 [Vatalanib] | 0.822 ± 0.036 | 0.791 ± 0.044 | 0.84 ± 0.074 | 0.874 ± 0.05
FC(F)c1nc2ccccc2n1-c1nc(N2CCOCC2)nc(N2CCOCC2)n1 | 0.684 ± 0.12 | 0.738 ± 0.044 | 0.321 ± 0.1 | 0.395 ± 0.033
COC(=O)c1ccc2c(C(=Nc3ccc(N(C)C(=O)CN4CCN(C)CC4)cc3)c3ccccc3)c(O)[nH]c2c1 [BIBF1120(Vargatef)] | 0.825 ± 0.044 | 0.812 ± 0.16 | 0.844 ± 0.13 | 1.01 ± 0.18
Nc1nc(Nc2ccc(S(N)(=O)=O)cc2)nn1C(=O)c1c(F)cccc1F | 0.96 ± 0.1 | 0.927 ± 0.15 | 1.12 ± 0.067 | 1.07 ± 0.099
COC(=O)Nc1ccc(-c2nc(N3CCOCC3)c3cnn(C4CCN(Cc5cccnc5)CC4)c3n2)cc1 | 0.851 ± 0.12 | 0.869 ± 0.13 | 0.847 ± 0.061 | 0.832 ± 0.097
CCN(CC)CCNC(=O)c1c(C)[nH]c(/C=C2\C(=O)Nc3ccc(F)cc32)c1C [Sunitinib; Sunitinib Malate; Sunitinib (free base)] | 0.842 ± 0.03 | 0.832 ± 0.046 | 0.896 ± 0.067 | 0.939 ± 0.097
O=c1cc(N2CCOCC2)oc2c(-c3cccc4c3sc3ccccc34)cccc12 | 0.877 ± 0.026 | 0.869 ± 0.057 | 0.922 ± 0.055 | 0.919 ± 0.072
CO[C@@]12[C@H](COC(N)=O)C3=C(C(=O)C(C)=C(N)C3=O)N1C[C@@H]1N[C@@H]12 [Mitomycin; Mitomycin C] | 0.827 ± 0.16 | 0.845 ± 0.092 | 0.58 ± 0.1 | 0.47 ± 0.05
O=C(c1ccc(/C=C/c2n[nH]c3ccccc23)cc1)N1CCNCC1 | 0.843 ± 0.022 | 0.862 ± 0.046 | 0.957 ± 0.065 | 1.04 ± 0.091
